Most compounds without a hit are left out; they make up all but 2.4% or so of the library.
Cruzain Triton – inhibitors of Trypanosoma cruzi cruzain with detergent; Potency, µM, for the others: max response, negative = inhibition, usual class: inhibitors; purified cruzain, Z-FR-AMC fluorescence, 0.01% Triton; 200,000 compounds, 0.43% hits; P25779; AID 1478;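 further: plate controls were neutral wells for no effect and buffer without enzyme for full effect; nearly all actives have a fitted effect of over 40% in size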
Target sequence (P25779 123-467 limits assumed): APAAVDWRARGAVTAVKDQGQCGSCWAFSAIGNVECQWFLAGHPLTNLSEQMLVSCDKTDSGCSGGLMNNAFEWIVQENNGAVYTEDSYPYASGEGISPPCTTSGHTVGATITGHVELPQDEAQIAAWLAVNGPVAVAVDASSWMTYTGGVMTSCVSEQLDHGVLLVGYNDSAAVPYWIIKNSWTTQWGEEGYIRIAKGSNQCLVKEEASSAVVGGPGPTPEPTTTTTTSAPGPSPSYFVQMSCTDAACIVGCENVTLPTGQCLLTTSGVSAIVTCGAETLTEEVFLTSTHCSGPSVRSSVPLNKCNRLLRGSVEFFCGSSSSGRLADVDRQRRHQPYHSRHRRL
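Sodium acetate buffer (100 mM, pH 5.5) containing 5 mM DTT and 0.01% Triton X-100 hosted 1.5 nM cruzain and test compound for 15 min at room temperature. Cleavage of 2 uM Z-FR-AMC was then tracked by fluorescence.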
Cruzain inh noDet – blocks cruzain activity in detergent-free assay; P25779; purified cruzain, Z-FR-AMC fluorescence, no detergent; Potency, µM, for the others: max response, negative = inhibition, actives largely listed as inhibitors; 200,000 compounds, 2.3% hits; AID 1476;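 further: plate controls were enzyme without inhibitor for no effect and buffer without enzyme for full effect; nearly all actives have a fitted effect of over 40% in size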
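Purified cruzain at 1.5 nM, pre-incubated 15 min with compound at room temperature in 100 mM sodium acetate pH 5.5, 5 mM DTT, 0.00005% Triton X-100. Reaction started with 2 uM Z-FR-AMC; AMC fluorescence increase over 60 s gives rate.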
Active calls of the source: *; ? = inconclusive. The call rests on the fitted dose curve; in most records, active means well fitted curve in the direction sought with a large enough effect; inconclusive means small, poorly fitted or top-dose-only effect, or another doubt; inactive means no such curve, though single readings can be large; an effect the other way counts as inactive or inconclusive. Potency means the concentration at half of the fitted maximal effect.

SMILES | Cruzain Triton | Cruzain inh noDet
Cc1nc(C)c(-c2csc(NCc3ccco3)n2)s1 | -7% | -8%
COC(=O)c1cccc(NC(=O)c2cc3sccc3n2C)c1 | -17% | 25µM*
Cc1ccc(Sc2ccc(N3CCC(C(=O)Nc4ccc(Cl)cc4)CC3)nn2)cc1 | -3% | 11%
Cc1ccc2oc3c(c(=O)c2c1)C(c1ccc(O)cc1)N(c1nc(C)c(C)s1)C3=O (stereo not given) | -1% | 6%
Cc1cccc(NC(=O)Cn2nc(C)c3nn(-c4ccc(Cl)cc4)c(C)c3c2=O)c1C | 2% | 5%
Nc1ccc(-c2nc3c(Cl)c(N)ccc3[nH]2)cc1 | ? | 32µM*
CCOc1ccc(Nc2nc3ccccc3n3nnnc23)cc1 | -3% | -1%
CCc1nn(CC(=O)Nc2ccc(NC(C)=O)cc2)c(=O)c2cc3sccc3n12 | 3% | 2%
COc1cc(C2C(C#N)=C(N)Oc3c2ccc2ccccc32)ccc1OCC(=O)Nc1cccc(C)c1 (stereo not given) | -2% | 7.9µM*
Cc1ccc(NC(=O)Cn2c(=O)n(Cc3ccc(C(=O)NCc4ccc5c(c4)OCO5)cc3)c(=O)c3ccccc32)cc1 | -4% | ?
O=C(CCN1C(=O)/C(=C\c2ccccc2Cl)SC1=S)N1CCN(c2ccccc2)CC1 | -2% | 16µM*
O=C(CSc1nnc(COc2ccc3c(c2)CCCC3)o1)Nc1ccc(F)cc1 | 2% | 25µM*
CCn1c(NC(=O)Nc2cccc(C)c2C)cc2sccc21 | -1% | 25µM*
CSc1ccc(/C=c2\s/c(=C\C(=O)C(C)(C)C)n(CC(=O)NCCC3=CCCCC3)c2=O)cc1 | -3% | 3.2µM*
COc1ccc(/C=C/c2nc3cc(-c4ccccc4)ccc3o2)cc1O | -1% | -8%
COc1ccccc1-c1noc(CSc2nnc(Cc3ccccc3)n2-c2ccc(C)c(C)c2)n1 | -12% | 10%
COc1ccc(OC)c(Nc2nc(-c3sc(NC(=O)c4ccccc4)nc3C)cs2)c1 | 6% | ?
Cc1ccc(NC(=O)CSC2=Nc3ccccc3C3=NC(Cc4ccccc4)C(=O)N23)cc1C (stereo not given) | -6% | -21%
CCn1c2ccccc2c2cc(/C=N/NC(=O)c3ccccc3)ccc21 | ? | 32µM*
CCCNC(=O)c1ccc2nc(-c3ccccc3)c(-c3ccccc3)nc2c1 | -9% | ?
CCOc1ccc2oc(=O)cc(CN3CCN(c4ccc(Cl)cc4)CC3)c2c1 | -2% | 5%
CC1CCCCN1C(=O)c1ccc2c(c1)N(Cc1ccc(Cl)cc1)C(=O)c1ccccc1S2=O (stereo not given) | 2% | 9%
COc1ccc(OC)c(/C=N/NC(=O)CC2C(=O)NN=C2C)c1 (stereo not given) | -28% | 32µM*
COc1ccc(N2CCN(C(CNS(=O)(=O)c3c(C)cc(C)cc3C)c3ccco3)CC2)cc1 (stereo not given) | -6% | -2%
Cc1cc(C)c(NC(=O)Cn2nnc(-c3ccccc3)n2)c(C)c1 | 1% | 0%
SMILES | Cruzain Triton | Cruzain inh noDet
Cc1cc(C)c2c(C)c(C(=O)N3CCC(c4nc5ccccc5s4)CC3)oc2c1 | -7% | 13%
O=C(NCc1ccc(F)cc1)c1c(O)nc2ccccn2c1=O | -1% | -3%
COc1ccc(-c2oc(NC(=O)c3ccc(C)cc3)c(C#N)c2-c2ccc(OC)cc2)cc1 | 3% | 13µM*
Clc1nc2ccccc2nc1Cl | 0% | -7%
Cc1ccc2[nH]c(=O)c(CN(C(=O)c3cccc(Cl)c3)C(C)(C)C)cc2c1 | 3% | -15%
O=C(O)c1cccc(N=Nc2c(S(=O)(=O)O)ccc3c2C(=O)c2ccccc2C3=O)c1O | -14% | 5%
CCOc1ccc(S(=O)(=O)N(C(=O)c2ccncc2)c2ccc3oc(C)c(C(=O)OC)c3c2)cc1 | -7% | 4%
O=C(NN1CCOCC1)c1cc(-c2cccs2)nc2ccccc12 | -9% | 10%
C=CCn1cc(/C=N\NC(=O)c2cc3c(ccc4ccccc43)o2)c2ccccc21 | 0% | 16µM*
Cc1nn(-c2ccccc2)c(N2CCCC2)c1/C=C1\N=C(c2ccc(OC(C)C)cc2)OC1=O | 1.4µM* | 5µM*
CCc1ccc(S(=O)(=O)/N=C2/C=C(Sc3ncn[nH]3)C(=O)c3ccccc32)cc1 | -14% | 25µM*
CCc1ccccc1NC(=O)C1=CC(c2ccc3c(c2)OCO3)=NS(=O)(=O)N1C | -3% | 3%
CCOC(=O)C1CCC(CN(Cc2cccc(Br)c2)S(=O)(=O)c2ccc(Cl)cc2)CC1 (stereo not given) | 1% | -1%
Cc1cc(O)c(C(C[N+](=O)[O-])c2ccc(Cl)cc2)c(=O)o1 (stereo not given) | 0% | -15%
O=C(Nc1ncc(S(=O)(=O)c2ccc([N+](=O)[O-])cc2)s1)c1cccc2ccccc12 | -4% | 13µM*
Cc1ccc2nc(CN3CCN(S(=O)(=O)c4ccc(F)cc4)CC3)oc2c1 | -3% | 3%
COc1cccc(N2CCN(C(=O)C3Cc4ccccc4N3C(C)=O)CC2)c1 (stereo not given) | -1% | 14%
CCOc1ccccc1NC(=O)C1CCCN(S(=O)(=O)c2cccs2)C1 (stereo not given) | -5% | -14%
CCNc1nc(SC)nc(N(C#N)CC(=O)OC)n1 | 14µM* | 13µM*
CCCC1CCC(C2=N/C(=C\c3ccc(OC)c(OC)c3)C(=O)O2)CC1 (stereo not given) | 1µM* | 2.5µM*
Cc1ccc(C)c(NC(=O)c2cc(S(=O)(=O)N3CCN(c4cccc(Cl)c4)CC3)ccc2F)c1 | 1% | 7.9µM*
COC(=O)CNC(=O)C1CCN(C(=O)OCc2ccccc2)CC1 | -5% | -1%
COc1ccc(C2Nc3ccccc3C(=O)N2Cc2ccco2)cc1COc1ccc(NC(C)=O)cc1 (stereo not given) | -12% | ?
COc1ccc(N(CC(C)C)S(=O)(=O)c2nnc(NC(=O)c3cccs3)s2)cc1 | -8% | 12%
COc1ccc2c(c1)c1c(c(=O)n(Cc3ccccc3)c(=O)n1CC(=O)NCc1ccccc1Cl)n2C | 1% | 11%
SMILES | Cruzain Triton | Cruzain inh noDet
COc1cc(OC)cc(N2C(=O)N(Cc3ccc(C(C)(C)C)cc3)c3ccccc3S2(=O)=O)c1 | 1% | 4µM*
Cc1nc(S(=O)(=O)c2ccc(Cl)cc2)c(NCc2ccccc2)o1 | ? | 32µM*
Cc1ccc(SCc2cc(=O)[nH]c(/N=C(\N)Nc3ccccc3Sc3ccccc3)n2)cc1 | 3% | 13µM*
O=C1c2ccccc2C(=O)N1c1ccc(Cc2ccc(N3C(=O)c4ccccc4C3=O)cc2)cc1 | 0% | 4%
Cc1ccc(-c2nc3ccccc3o2)cc1NC(=S)NC(=O)/C=C/c1ccco1 | -2% | ?
Cc1cccc(OC(=O)c2nc(SCc3ccccc3F)ncc2Cl)c1 | -1% | -23%
OC[C@@H]1[C@@H](c2ccc(Cl)cc2)C(c2ccccc2)=NN1c1ccccc1 | 0% | -18%
CCc1ccc(C(=O)COC(=O)C(NC(=O)C2CCC(C)CC2)C(C)C)cc1 (stereo not given) | -15% | -5%
C=CCNc1sc(C(=O)c2ccccc2)c(N)c1-c1nc2ccccc2s1 | -1% | 7.9µM*
Cc1cccc2c1[nH]c1nc(N/N=C\c3ccco3)nnc12 | -1% | -11%
CCCn1c(=O)c2sccc2n2c(CCCC(=O)NCCOC)nnc12 | -2% | 6%
CCOC(=O)Cc1csc(NC(=O)CSc2ncnc3c2cnn3-c2ccccc2Cl)n1 | -8% | 4%
O=C(Cc1ccc(Cl)cc1)Nc1ccc2oc(-c3ccncc3)nc2c1 | -1% | 6%
COc1cc(C2CC(=O)Nc3ccc4ccccc4c32)ccc1OC(=O)C(C)C (stereo not given) | -15% | 9%
Cn1cc(/C=C(\C#N)C(=O)Nc2ncc(Cc3cccc(Cl)c3)s2)c2ccccc21 | -6% | 7.9µM*
CCOc1cccc2oc(-c3ccccc3Cl)cc(=O)c12 | 0% | 1%
COc1ccc(-c2cn3nc(SCC(=O)Nc4cc(C)cc(C)c4)ccc3n2)cc1 | 2% | -9%

Compound activity from PubChem.
